# Only some compounds are listed: those with a hit (about 15% of all), similar ones and a draw of the others.
# HCMV inh = blocks human cytomegalovirus replication; HFF cells, HCMV-luciferase reporter, 72 h; stronger effect = lower value; activity change, negative = inhibition, % at 57.5 µM; 4.5% of 410,000 active; in the data active = activity change below about -60%; inconclusive = no clear call, values can overlap the other calls; inactive = above about -39%; also: % is scaled to controls: 0 for no effect and ±100 for the full control effect
#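 Human foreskin fibroblasts infected with luciferase-reporter HCMV at MOI 1 PFU/cell, compounds at two doses. Luciferase measured 72 h post infection; normalized to buffer-only basal and Salinomycin (10uM) controls.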
# SARS PLP yeast = blocks SARS-CoV papain-like protease in a yeast assay; S. cerevisiae expressing SARS-CoV PLpro, growth rescue; Potency, µM (doses to about 32.9 µM), without a hit: top-dose activity, positive = growth rescue, actives largely listed as activators; 0.19% of 330,000 active; calls by dose curve; also: potency is read from the fitted curve at half-maximal effect; 0% is about no effect; nearly all actives have a fitted effect of over 55% in size
# HCV inhibitor = HCV inhibition; Potency, µM (titrated, usually from 41.8 µM), for inactives: at the highest dose activity change, negative = inhibition, actives largely listed as inhibitors; AID 651820; Huh7.5.1 HCVcc-Cre infection, luciferase reporter, 44 h; 3.4% of 340,000 active; also: potency is read from the fitted curve at half-maximal effect; % is scaled to controls: 0 for no effect and ±100 for the full control effect
#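 1,000 cells/well; 4 h culture; + compound; + HCVcc-Cre (~0.5 moi); 44 h; luciferase substrate, RT 15 min; read 15 sec.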
# Pf growth 96h = inhibits malaria parasite growth, 96 h; P. falciparum luciferase reporter growth, 96 h; Potency, µM (series often up to 28.7 µM), for the others: at the top dose activity change, negative = inhibition, actives largely listed as inhibitors; 6.9% of 320,000 active; also: potency is read from the fitted curve at half-maximal effect; % is scaled to controls: 0 for no effect and ±100 for the full control effect
#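 Compounds incubated with erythrocytes infected by luciferase-expressing P. falciparum (2% hematocrit, 0.05% parasitemia final) for 96 hours, 37 C in 5% CO2. Growth inhibition scored as decreased luciferase luminescence.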
# Sm TGR inh = S. mansoni TGR enzyme inhibition; Q962Y6; purified TGR, DTNB reduction, TNB absorbance 405 nm; Potency, µM (titrated, usually from 114 µM), inactives show at the highest dose activity change, negative = inhibition, most hits filed as inhibitors; 3% of 360,000 active; also: potency is read from the fitted curve at half-maximal effect; % is scaled to controls: 0 for no effect and ±100 for the full control effect; nearly all actives have a fitted effect of over 60% in size
#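 First, TGR (20 nM dispensed) and NADPH were mixed with compound. Second, a 15 min room-temperature incubation followed. Third, further NADPH and then DTNB were added to start the reaction. Finally, TNB absorbance was monitored kinetically.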
# Pf growth 48h = P. falciparum growth inhibition at 48 hours (one generation) | P. falciparum luciferase growth in erythrocytes, 48 h | Potency, µM (titrated, usually from 28.7 µM), for inactives: at the highest dose activity change, negative = inhibition, hits mostly inhibitors | 5.9% of 310,000 active; also: potency is read from the fitted curve at half-maximal effect; % is scaled to controls: 0 for no effect and ±100 for the full control effect
#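 Luminescence readout; reporter = integrated firefly luciferase in P. falciparum. RBC culture at 2% hematocrit, 0.1% parasitemia final, 37 C/5% CO2; decreased signal taken as growth inhibition.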
# Starred values were filed as active, the others as inactive; i = inactive; ? = inconclusive; nt = no result given; [ ] = another dose, or the depositor's remark. Unless noted, calls follow the shape of the dose curve; as a rule, active = well fitted curve in the direction sought with a large enough effect; inconclusive = small, poorly fitted or top-dose-only effect, or another doubt; inactive = no such curve, though single readings can be large; an effect the other way counts as inactive or inconclusive.
SMILES,HCMV inh,SARS PLP yeast,HCV inhibitor,Pf growth 96h,Sm TGR inh,Pf growth 48h
Cc1cccc(C(=O)Nc2cccc(C(=O)OCc3cc(=O)n4nc(C5CC5)sc4n3)c2)c1,53,nt,nt,nt,5%,nt
O=C(NCCSCc1c(F)cccc1Cl)c1ccc(CN2CCOCC2)cc1,-63*,29%,?,-56%,-9%,-11%
CCCCCCCN(c1ccccc1)[C@@H]1C[C@H]2CCCC(=O)N3CC[C@@H](C1)[C@@H]23,-14,nt,?,nt,nt,nt
COc1cccc(C2Nc3ccc4ccccc4c3C3=C2C(=O)CC(C)(C)C3)c1OCC(=O)O (centres undefined),?,-4%,11%,?,-9%,?
COc1ccc(NC(=O)CCCNC(=O)c2ccc(Cl)cc2)cc1OC,-19,16%,14%,?,-4%,10%
COc1ccc(Cl)cc1NC(=O)Nc1ccc(C(=O)N2CCOCC2)cc1,16,3%,?,-18%,0%,-2%
CCCCNC(=O)Cn1c(=O)oc2cc(S(=O)(=O)N3CC(C)CC(C)C3)ccc21 (centres undefined),1,-4%,-26%,6.6µM*,-11%,nt
CCCn1cc(CN2CCC(N3CCC(C(=O)N4CCOCC4)CC3)CC2)c(C)n1,-11,0%,2%,-12%,?,24%
CCCc1cc(=O)oc2cc(C)cc(OC(C)C(=O)NCC(O)c3ccccc3)c12 (centres undefined),-4,-3%,-28%,?,0%,0.47µM*
Cc1cccnc1Nc1nc(-c2ccccc2)cs1,185,5%,16µM*,5%,-19%,-42%
Cc1c(Cl)ccc(S(=O)(=O)NCCN2CCOCC2)c1Cl,-4,0%,-25%,-3%,57%,0.13µM*
C=CCc1cccc(/C=N/NC(=O)C[n+]2ccccc2)c1O,nt,5%,-12%,106%,-10%,?
Cc1coc2c(C)c3oc(=O)c(CCC(=O)N4C[C@H]5C[C@@H](C4)c4cccc(=O)n4C5)c(C)c3cc12,?,0%,-16%,?,-25%,3.3µM*
CN(C)S(=O)(=O)N1CCC(Oc2ccc(C(=O)NCC(C)(C)CO)cc2)CC1,-64*,0%,18%,1.7µM*,4%,-17%
CCCNC(=O)C(Cc1ccccc1)NC(=O)c1ccc(-c2ccccc2)cc1 (centres undefined),16,2%,-4%,1.5µM*,1%,0%
O=C(NC1CC1)C1=C[C@@H](c2c[nH]c3ccccc23)C[C@@H](OCc2ccc(CO)cc2)O1,15,0%,36%[8.37 µM],?,1%,-16%
Cc1cccc(Nc2nc(N3CCOCC3)nc(N3CCOCC3)n2)c1,46,-12%,?,-36%,-22%,?
COC(=O)CCCC1=CC2=CC(=O)C(C)(OC(=O)c3cccs3)C(=O)C2=CN1C1CCCC1 (centres undefined),3,5%,4%,?,-33%,?
Cc1ccc(C2CC(=O)N(Cc3ccccc3F)c3c2c(C)nn3-c2nc(C)cc(C)n2)cc1 (centres undefined),-14,nt,nt,nt,7%,nt
Cc1cc(NC(=O)CSc2nc(C(C)C)nc3c2c(=O)n(C)c(=O)n3C)no1,-34,-2%,5%,?,1%,?
CC(C)CC(c1nnnn1Cc1ccc2c(c1)OCO2)N1CCC(C(N)=O)CC1 (centres undefined),-25,1%,4%,37%,nt,-3%
O=C1N=c2ccccc2=C1c1c(O)n(-c2cccc(F)c2)[nH]c1=O,-12,-27%,34%,-5%,22µM*,-3%
CCCn1c(NCc2cccc(OC)c2OC)nc2ccccc21,53,-2%,?,3%,0%,?
O=C(CCCCCNc1nc(=S)[nH]c2ccccc12)NCCc1c[nH]c2ccccc12,-29,-2%,20µM*,31%,-2%,?
O=C(OCc1ccccc1)N(CCCCN(CCCNCc1ccccc1)C(=O)OCc1ccccc1)CCCNCc1ccccc1,-97*,nt,10µM*,nt,nt,nt
SMILES,HCMV inh,SARS PLP yeast,HCV inhibitor,Pf growth 96h,Sm TGR inh,Pf growth 48h
Cc1ccc(S(=O)(=O)NN2CCCCCC2)cc1,-15,nt,nt,nt,nt,nt
COc1cccc(CNC(=O)CCl)c1,-17,25%,31%,10µM*,?,?
CCOc1cc2c(cc1OCC)C(C(=O)O)C(c1cc(OC)c(OC)c(OC)c1)N(C)C2=O (centres undefined),3,0%,18%,?,16%,?
CCn1c(Cc2c(C)[nH]c3ccccc23)nnc1SCC(N)=O,-26,-4%,14%,nt,45µM*,1%
CCOC(=O)c1ccc(-c2ccc(C=O)o2)cc1,28,0%,0%,i,-31%,264%
CCOC(=O)C(=O)N(C)c1c(CC)nc2c(OCc3cccc(OC)c3)cccn12,2,nt,nt,nt,nt,nt
COc1cccc(-c2nc(CS(=O)(=O)CC(=O)NC3CCCCC3C)c(C)o2)c1 (centres undefined),-22,15%,-12%,?,40µM*,?
Clc1ccccc1-c1nc(-c2ccccc2)n[nH]1,74,-19%,?,nt,-15%,136%
Cc1cc(Cl)ccc1NS(=O)(=O)c1ccc2c(c1)CC(C)N2C(=O)C1CCC1 (centres undefined),-27,nt,nt,nt,2%,nt
Cc1cccc(Nc2nc(-c3ccccn3)cs2)n1,-7,-20%,7.1µM*,27%,-5%,?
Cc1ccc(C(=O)N/N=C\c2ccc(-c3ccc(Cl)cc3)o2)cn1,-12,-2%,11µM*,4%,10%,7%
Cc1ccc(S(=O)(=O)c2[nH]c(-c3ccccc3)nc2SC(C)C(=O)O)cc1 (centres undefined),-7,nt,nt,nt,3%,nt
O=c1c2c3n(c(=S)nc2[nH]n1-c1ccccc1)CCCCC3,-11,4%,4%,-1%,2%,nt
Cc1ccc(N=c2c([N+](=O)[O-])nn(-c3ccc4c(c3)OCCO4)n2O)c(Cl)c1,nt,1%,nt,-9%,4.5µM*,163%
Cc1ccc(S(=O)(=O)C[C@@H]2OC[C@H](C(C)C)N2S(=O)(=O)c2ccc(C)cc2)cc1,-35,nt,nt,nt,nt,nt
Cc1ccc(S(=O)(=O)N2CCN(C(=O)COC(=O)C3(C)CC3(Cl)Cl)CC2)c(C)c1 (centres undefined),-28,8%,?,?,-8%,10µM*
CCN1C[C@@H]2[C@@H]3C(=O)N(C)C(=O)[C@@H]3[C@](C)(C1=O)N2C(=O)c1ccc(F)cc1,2,nt,2%,nt,nt,nt
CN(C(=O)C(C)(C)C)c1ccc(OCC(=O)N2CCc3ccccc3C2)cc1,-82*,0%,?,?,2%,?
O=c1c2ccccc2sn1-c1cc(S(=O)(=O)N2CCOCC2)ccc1N1CCOCC1,?,8%,?,10%,25µM*,3.7µM*
Cc1nc2sc(C(c3ccco3)N3CCN(c4ccccc4)CC3)c(O)n2n1 (centres undefined),-100*,-4%,11%,-14%,?,-23%
COc1ccc2c3c([nH]c2c1)[C@H]1C[C@H]2[C@H](C[C@@H](O)[C@H](OC)[C@H]2C(=O)O)CN1CC3,-10,nt,-28%,-21%,-8%,-17%
COCCCNC(=O)c1ccc(Cn2c(=O)c3ccccc3n(Cc3cc(C)ccc3C)c2=O)cc1,19,-3%,?,nt,-9%,13µM*
COC(=O)c1cc2c(c3c4cc(OC)ccc4n(C(=O)c4ccccc4)c13)C(=O)N(Cc1ccco1)C2,-24,nt,nt,nt,nt,nt

# Assay outcomes as filed in PubChem BioAssay.
